# In all, about 5,500 compounds went through this assay and about 2,000 (36%) were called active. Not shown: some 18% with an inconclusive outcome. The list shows a part of the results. A number with no mark means an inactive call. Cut-off read from the data, not from the text of the source: active = normalized growth mostly below about 0.91 (no sharp cut-off); inconclusive = no clear call, values can overlap the other calls; inactive = mostly above about 0.92.
# Test: chemical genetic growth profiling, strain panel (AID 1159580);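 note: tested at 20 µM; growth read once vehicle control cultures reached saturation at 30 °C; 1 = growth at the plate median or of vehicle wells; lower values mean less growth of the strain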
# Settings: S. cerevisiae deletion strains, growth OD
structure (smiles),measurement,setting,value
C[C@]12CC[C@@H](O)CC1CC[C@@H]1[C@@H]2CC[C@]2(C)C(=O)CC[C@@H]12 (stereo partly specified),normalized growth,"locus YAL013W, strain DEP1, hits give low values",0.895 (active)
same,normalized growth,"locus YAL040C, strain CLN3, hits give low values",0.989
same,normalized growth,"locus YCL061C, strain MRC1 (second series), hits give low values",1
same,normalized growth,"locus YDR363W, strain ESC2, hits give low values",0.938
same,normalized growth,"locus YER002W, strain NOP16, hits give low values",1.02
same,normalized growth,"locus YGR078C, strain PAC10, hits give low values",0.973
same,normalized growth,"locus YNL175C, strain NOP13, hits give low values",1.01
same,normalized growth,"locus YNL197C, strain WHI3, hits give low values",0.993
same,normalized growth,"locus YNL224C, strain SQS1, hits give low values",0.997
same,normalized growth,"locus YOR083W, strain WHI5 (second series), hits give low values",0.885
same,normalized growth,"locus YPL241C, strain CIN2, hits give low values",1.04
